# Assay results reported in ChEMBL document CHEMBL3988442, “University of Dundee, Small-Polar-MMV Screening Library” (2021).
# For some assays here: Entries with a potency or affinity are not part of this list.
# Tests used:
# Design in all cases: scale not given: direction of the effect not stated beside the values
# [1] = molecular target: Protein translocase subunit SecA (Escherichia coli (strain K12)) (UniProt P10408); test: Assay to Identify E. coli SecA ATPase Inhibitors; assay type: functional; details: 30 µM
# Chain of Protein translocase subunit SecA (Escherichia coli (strain K12)) (P10408 whole entry): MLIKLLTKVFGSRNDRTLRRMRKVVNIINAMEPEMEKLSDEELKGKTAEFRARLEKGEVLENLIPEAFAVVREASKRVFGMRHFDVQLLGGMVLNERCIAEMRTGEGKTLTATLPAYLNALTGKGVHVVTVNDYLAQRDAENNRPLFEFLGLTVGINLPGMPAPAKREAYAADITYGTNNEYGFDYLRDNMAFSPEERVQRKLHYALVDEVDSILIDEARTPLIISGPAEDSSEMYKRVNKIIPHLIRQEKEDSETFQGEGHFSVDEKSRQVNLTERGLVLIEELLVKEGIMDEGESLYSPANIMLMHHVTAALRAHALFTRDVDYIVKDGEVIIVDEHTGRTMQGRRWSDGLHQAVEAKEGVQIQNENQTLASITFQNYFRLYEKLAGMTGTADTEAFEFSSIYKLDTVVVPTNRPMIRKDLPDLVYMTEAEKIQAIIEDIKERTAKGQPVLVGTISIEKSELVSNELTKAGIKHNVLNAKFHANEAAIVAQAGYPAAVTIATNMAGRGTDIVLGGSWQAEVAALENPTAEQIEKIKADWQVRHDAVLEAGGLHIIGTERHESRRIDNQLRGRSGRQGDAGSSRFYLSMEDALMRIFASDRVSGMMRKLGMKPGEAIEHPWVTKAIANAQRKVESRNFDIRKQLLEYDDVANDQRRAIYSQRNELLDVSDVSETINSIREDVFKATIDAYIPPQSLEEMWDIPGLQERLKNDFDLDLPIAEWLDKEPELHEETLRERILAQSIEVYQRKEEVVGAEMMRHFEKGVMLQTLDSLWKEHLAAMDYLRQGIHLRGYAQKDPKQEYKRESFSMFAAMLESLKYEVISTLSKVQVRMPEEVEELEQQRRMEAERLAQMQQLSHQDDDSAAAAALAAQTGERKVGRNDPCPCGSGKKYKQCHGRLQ
# [2] = molecular target: T1, Ubiquitin-activating enzyme e1, putative (Leishmania donovani (strain BPK282A1)) (UniProt E9BSI1); test: Leishmania donovani Ubiquitin Activating Enzyme (LdE1); assay type: functional; details: 30 µM
# T1 sequence (whole entry): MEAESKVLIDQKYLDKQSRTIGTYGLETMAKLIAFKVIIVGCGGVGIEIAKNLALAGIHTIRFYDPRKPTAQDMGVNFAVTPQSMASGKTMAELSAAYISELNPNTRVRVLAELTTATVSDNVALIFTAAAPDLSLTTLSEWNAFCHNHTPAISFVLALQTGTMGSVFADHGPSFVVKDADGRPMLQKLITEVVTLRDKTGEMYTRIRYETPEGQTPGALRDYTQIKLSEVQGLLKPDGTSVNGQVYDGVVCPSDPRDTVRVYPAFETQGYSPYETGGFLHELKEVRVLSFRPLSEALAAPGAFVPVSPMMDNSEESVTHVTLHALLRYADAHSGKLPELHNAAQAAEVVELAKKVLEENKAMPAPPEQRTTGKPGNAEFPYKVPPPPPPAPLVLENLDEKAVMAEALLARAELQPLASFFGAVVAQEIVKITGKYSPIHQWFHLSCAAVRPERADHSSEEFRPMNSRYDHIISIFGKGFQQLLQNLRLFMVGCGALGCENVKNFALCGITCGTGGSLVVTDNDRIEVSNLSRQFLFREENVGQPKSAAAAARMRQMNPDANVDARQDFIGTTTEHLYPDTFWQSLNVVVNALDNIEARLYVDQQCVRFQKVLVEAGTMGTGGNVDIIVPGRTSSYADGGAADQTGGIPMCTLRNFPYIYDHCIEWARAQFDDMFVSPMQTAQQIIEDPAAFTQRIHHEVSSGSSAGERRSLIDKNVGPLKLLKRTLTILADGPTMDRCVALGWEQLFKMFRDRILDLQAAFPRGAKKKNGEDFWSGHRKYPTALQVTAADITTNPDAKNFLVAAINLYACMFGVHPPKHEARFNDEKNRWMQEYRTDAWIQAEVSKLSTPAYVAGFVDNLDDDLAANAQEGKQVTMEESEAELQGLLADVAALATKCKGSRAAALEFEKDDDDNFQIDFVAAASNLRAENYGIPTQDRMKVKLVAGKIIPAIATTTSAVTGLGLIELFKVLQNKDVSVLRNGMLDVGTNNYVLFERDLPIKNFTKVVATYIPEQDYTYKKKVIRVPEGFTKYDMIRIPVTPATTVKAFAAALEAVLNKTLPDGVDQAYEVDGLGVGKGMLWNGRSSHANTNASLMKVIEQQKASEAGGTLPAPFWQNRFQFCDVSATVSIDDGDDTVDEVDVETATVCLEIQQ
# [3] = molecular target: AMP-activated protein kinase, AMPK (Homo sapiens) (UniProt P54646+O43741+P54619+Q9UGJ0+Q9Y478+Q13131+Q9UGI9); test: AMP-dependent Kinase enzyme assay. An in vitro enzyme assay that detects ADP turnover that is directly proportional to AMPK activity. This uses naive AMPK that is activated during the assay with MK-8722; assay type: functional; details: 30 µM
# [4] = molecular target: Sialic acid-binding Ig-like lectin 9 (Homo sapiens) (UniProt Q9Y336); test: Hs-Siglec9 ALPHAscreen SOP 20170721; details: 10 µM
# Chain of Sialic acid-binding Ig-like lectin 9 (Homo sapiens) (Q9Y336 whole entry): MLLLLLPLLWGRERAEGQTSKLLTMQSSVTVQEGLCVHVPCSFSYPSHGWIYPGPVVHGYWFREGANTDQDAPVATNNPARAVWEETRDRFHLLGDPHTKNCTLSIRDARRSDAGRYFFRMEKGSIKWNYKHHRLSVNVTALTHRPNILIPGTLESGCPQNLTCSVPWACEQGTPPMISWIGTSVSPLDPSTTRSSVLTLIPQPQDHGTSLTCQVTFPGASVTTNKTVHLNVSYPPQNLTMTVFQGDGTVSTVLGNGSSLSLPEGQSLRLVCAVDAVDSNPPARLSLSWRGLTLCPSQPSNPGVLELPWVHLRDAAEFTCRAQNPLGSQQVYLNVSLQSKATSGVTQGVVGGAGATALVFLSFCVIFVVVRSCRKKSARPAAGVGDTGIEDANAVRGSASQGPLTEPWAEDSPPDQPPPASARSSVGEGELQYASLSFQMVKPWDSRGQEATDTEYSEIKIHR
# [5] = system: Trypanosoma cruzi; test: Trypanosoma cruzi phosphomannomutase and mannose-1-phosphate guanylyltransferase assay; assay type: functional; details: 10 µM
# [6] = molecular target: T2, Arginase-2, mitochondrial (Homo sapiens) (UniProt P78540); test: in vitro enzyme assay to detect the production of urea directly proportional to the activity of Arginase II; assay type: functional; details: 33.3 µM; note: in the data most compounds retested in dose-response had high values
# T2 sequence (whole entry): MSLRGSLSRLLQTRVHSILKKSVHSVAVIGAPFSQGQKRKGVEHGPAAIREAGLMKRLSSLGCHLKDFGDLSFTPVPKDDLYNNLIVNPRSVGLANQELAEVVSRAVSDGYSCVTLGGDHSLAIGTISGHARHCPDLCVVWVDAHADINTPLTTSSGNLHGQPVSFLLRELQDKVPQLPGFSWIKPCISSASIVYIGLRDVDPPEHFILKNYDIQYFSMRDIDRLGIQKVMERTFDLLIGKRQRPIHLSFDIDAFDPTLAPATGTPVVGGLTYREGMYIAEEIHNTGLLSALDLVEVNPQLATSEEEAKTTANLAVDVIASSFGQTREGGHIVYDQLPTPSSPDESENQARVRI
# [7] = molecular target: T3, Proteasome subunit beta (Trypanosoma cruzi) (UniProt O96673); test: Trypanosoma cruzi proteasome chymotrypsin-like activity (TcProtChymo) assay.; note: in the data most compounds retested in dose-response had high values; assay type: functional; details: 9.37 µM
# T3 sequence (whole entry): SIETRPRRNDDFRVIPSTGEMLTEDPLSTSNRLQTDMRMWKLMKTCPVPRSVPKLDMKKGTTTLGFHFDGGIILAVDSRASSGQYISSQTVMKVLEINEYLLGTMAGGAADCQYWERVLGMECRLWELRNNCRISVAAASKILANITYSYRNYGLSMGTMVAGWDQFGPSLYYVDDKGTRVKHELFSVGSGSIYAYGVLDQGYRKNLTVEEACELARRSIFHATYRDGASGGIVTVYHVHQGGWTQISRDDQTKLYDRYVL
# [8] = species: Homo sapiens; test: To identify inhibition of the IFN signalling (Jak-Stat) pathway via expression of an eGFP reporter gene under the control of an IFN-stimulated response element (ISRE) containing MxA promoter.; assay type: functional; details: 30 µM
# [9] = molecular target: T4, Tyrosyl-tRNA synthetase, putative (Trypanosoma cruzi (strain CL Brener)) (UniProt Q4DSP6); test: Trypanosoma cruzi tyrosyl tRNA synthetase (TcYRS) _High Tyrosine SOP; assay type: functional; details: 30 µM; note: in the data most compounds retested in dose-response had high values
# T4 sequence (whole entry): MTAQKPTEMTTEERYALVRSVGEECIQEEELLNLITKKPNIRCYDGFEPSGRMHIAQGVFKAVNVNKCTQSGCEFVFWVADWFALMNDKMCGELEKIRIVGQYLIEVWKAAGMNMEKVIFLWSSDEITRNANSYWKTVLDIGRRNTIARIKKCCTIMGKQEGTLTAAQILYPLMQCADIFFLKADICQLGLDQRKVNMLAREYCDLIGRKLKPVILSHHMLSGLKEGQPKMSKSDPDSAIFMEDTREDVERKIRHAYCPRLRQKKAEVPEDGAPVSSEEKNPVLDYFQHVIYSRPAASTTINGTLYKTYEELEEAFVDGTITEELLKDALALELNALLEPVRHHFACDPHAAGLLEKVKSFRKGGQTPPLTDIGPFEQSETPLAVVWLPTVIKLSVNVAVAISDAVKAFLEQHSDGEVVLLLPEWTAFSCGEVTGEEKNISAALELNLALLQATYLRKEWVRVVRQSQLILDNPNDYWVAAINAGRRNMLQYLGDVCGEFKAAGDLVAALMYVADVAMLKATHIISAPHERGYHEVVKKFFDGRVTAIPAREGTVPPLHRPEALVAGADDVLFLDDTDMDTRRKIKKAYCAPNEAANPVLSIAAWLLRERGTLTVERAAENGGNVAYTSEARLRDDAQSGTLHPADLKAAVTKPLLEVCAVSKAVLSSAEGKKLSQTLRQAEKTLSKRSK
# [10] = molecular target: T4, Tyrosyl-tRNA synthetase, putative (Trypanosoma cruzi (strain CL Brener)); test: Trypanosoma cruzi tyrosyl tRNA synthetase (TcYRS) SOP; assay type: functional; details: 30 µM
# [11] = molecular target: Chromo domain-containing protein 1 (Saccharomyces cerevisiae (strain ATCC 204508 / S288c) (Baker's yeast)) (UniProt P32657); test: ScCHD-1 Enzyme Inhibition Assay; assay type: functional; details: 30 µM; note: in the data most compounds retested in dose-response had high values
# Chain of Chromo domain-containing protein 1 (Saccharomyces cerevisiae (strain ATCC 204508 / S288c) (Baker's yeast)) (P32657 whole entry, the tested form may be a part): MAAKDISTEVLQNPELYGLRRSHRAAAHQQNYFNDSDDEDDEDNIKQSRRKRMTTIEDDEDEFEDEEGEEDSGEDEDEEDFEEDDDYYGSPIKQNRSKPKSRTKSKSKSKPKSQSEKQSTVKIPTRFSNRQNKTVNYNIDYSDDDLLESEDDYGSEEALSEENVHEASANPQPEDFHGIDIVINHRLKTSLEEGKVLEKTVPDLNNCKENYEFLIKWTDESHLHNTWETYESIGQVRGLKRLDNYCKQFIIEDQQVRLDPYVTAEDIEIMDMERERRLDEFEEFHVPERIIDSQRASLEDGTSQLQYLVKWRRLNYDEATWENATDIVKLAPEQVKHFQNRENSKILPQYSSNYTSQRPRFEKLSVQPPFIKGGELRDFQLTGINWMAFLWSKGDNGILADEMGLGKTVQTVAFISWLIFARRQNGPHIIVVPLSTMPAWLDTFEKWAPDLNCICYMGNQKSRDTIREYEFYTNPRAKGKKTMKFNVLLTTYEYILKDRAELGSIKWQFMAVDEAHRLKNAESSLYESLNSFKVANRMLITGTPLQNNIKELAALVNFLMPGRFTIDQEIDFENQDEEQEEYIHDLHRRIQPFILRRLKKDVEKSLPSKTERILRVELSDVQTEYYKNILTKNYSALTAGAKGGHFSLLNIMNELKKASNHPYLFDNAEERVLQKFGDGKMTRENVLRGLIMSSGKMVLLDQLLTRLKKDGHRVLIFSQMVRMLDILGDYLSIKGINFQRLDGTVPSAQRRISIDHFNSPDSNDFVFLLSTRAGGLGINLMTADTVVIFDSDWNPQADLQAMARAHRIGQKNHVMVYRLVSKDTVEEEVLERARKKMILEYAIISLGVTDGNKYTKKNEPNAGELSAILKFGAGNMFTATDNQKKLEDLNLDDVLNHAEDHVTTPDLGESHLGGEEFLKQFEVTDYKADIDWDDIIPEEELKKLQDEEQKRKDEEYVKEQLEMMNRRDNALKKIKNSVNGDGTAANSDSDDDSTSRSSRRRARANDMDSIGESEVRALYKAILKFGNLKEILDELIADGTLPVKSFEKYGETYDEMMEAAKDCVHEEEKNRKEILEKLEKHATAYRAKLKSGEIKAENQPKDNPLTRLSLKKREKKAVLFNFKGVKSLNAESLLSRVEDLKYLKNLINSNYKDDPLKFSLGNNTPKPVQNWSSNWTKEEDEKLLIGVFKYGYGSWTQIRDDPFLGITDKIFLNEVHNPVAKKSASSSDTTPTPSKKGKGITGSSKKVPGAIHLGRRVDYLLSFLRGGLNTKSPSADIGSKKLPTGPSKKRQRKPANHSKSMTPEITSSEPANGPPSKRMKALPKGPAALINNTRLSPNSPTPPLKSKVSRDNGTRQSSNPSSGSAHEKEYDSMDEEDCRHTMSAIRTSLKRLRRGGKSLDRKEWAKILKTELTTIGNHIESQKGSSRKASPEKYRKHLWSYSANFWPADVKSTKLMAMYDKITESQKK
Structure (SMILES),Percent Effect [1] [%],Percent Effect [2] [%],Percent Effect [3] [%],Percent Effect [4] [%],Percent Effect [5] [%],Percent Effect [6] [%],Percent Effect [7] [%],Percent Effect [8] [%],Percent Effect [9] [%],Percent Effect [10] [%],Percent Effect [11] [%]
CCn1cnnc1CNC(=O)c1cc(Cl)ccc1O,-2.03,8.86,6.87,-0.716,-5.44,-7.1,17,11.3,5.21,-15.2,-14
Cc1cnn(CC2CCCN2Cc2cc(=O)n3cccc(C)c3n2)c1 (configuration not stated),-6.14,8.11,-3.73,28.3,6.75,35.5,17.8,-6.92,14,25.9,-5.16
CN(C(=O)C1CCCCC1)[C@@H]1CCC[C@@H](N2CCOCC2)[C@@H]1O,-3.72,4.05,0.0373,6.37,1.78,-2.09,6.86,8.21,1.07,3.9,74.8
O=C(NCCOc1ncc(Cl)cc1Cl)c1ccncc1,-9.07,0,3.95,4.2,-5.27,-1.67,9.72,14.8,7.92,8.54,-3.07
Cc1nnc2n1CCN(C(=O)c1cn(-c3ccccc3Cl)nn1)C2,-5.44,8.22,-1.29,1.29,0.992,-2.79,6.25,0.99,7.29,16.1,-2.71
CCC(C)CNc1ccc2oc(COC)nc2c1 (configuration not stated),7.14,32.4,-44.5,7.84,-5.08,6.67,20.9,42.4,-6.93,-11,4.53
Cc1noc(CN2Cc3ccccc3CC2c2nnc(C)o2)n1 (configuration not stated),-3.16,5.2,6.26,12.5,3.23,1.9,5.58,8.44,2.86,7.06,3.28
O=C(Nc1nccs1)N1CCCC(N2CCNC2=O)C1 (configuration not stated),-3.07,11,7.04,15.8,0.196,17.3,21.1,2.14,4.3,22.5,-6.39
O=C(C1CCC1)N1CCN(Cc2ccsc2)[C@H]2CS(=O)(=O)C[C@H]21,-4.53,2.6,1.04,4.76,-5.41,1.38,15.8,2.92,2.15,3.7,-0.294
Cc1ccc(CNC(=O)NCc2csc(C)n2)cn1,-2.07,17.7,-8.56,-3.48,-3.31,8.37,-1.56,0.522,5.42,16.5,-6.06
O=C(NC1CCC1)[C@@H]1C[C@@H]2CCN(Cc3cccs3)C[C@@H]2O1,-2.68,-2.67,10.9,-2.43,-0.197,2.56,7.67,28.3,3.19,11.5,-2.54
O=C(CN1CCc2c(ncn2C2CC2)C1)NC1CC1,-2.66,-3.8,-0.272,5.53,-2.56,3.66,9.09,5.09,2.08,5.06,-4.23
CCn1cc(NC(=O)C2CCN(Cc3ccccc3C#N)CC2)cn1,-3.86,8.86,6.54,0.163,-3.79,1.5,7.03,11.2,9.38,20.2,-6.33
Cc1[nH]nc2ncc(C(=O)N3CCN(CC(C)C)CC3)cc12,-2.98,15.8,10.4,-2.95,7.56,-3.24,7.36,-2.6,8.37,23.5,-7.62
CN(C)c1ccc(C(=O)N2CCN(C(=O)N3CCCCC3)CC2)nn1,-6.05,7.79,4.21,10.5,5.8,-3.92,4.56,3.45,0,7.32,-13.4
Cc1nn(C)c(C)c1CC(=O)N1CCC(N(C)c2cccnn2)CC1,0.112,15.8,0.809,-2.31,-2.82,4.98,10.5,42.1,3.43,4.88,-9.53
Cc1cnc(N)c(C(=O)C2CCN(C(=O)c3ccccc3F)CC2)c1,-7.77,13.3,4.93,7.45,2.76,-2.56,6.26,33,7.45,8.97,-6.49
CCOC(=O)c1c(NC(=O)CN2CCN(C(C)=O)CC2)sc2c1CCC2,-3.66,7.89,9.52,4.99,-0.0974,-1.18,7,-11.1,4.25,13,-4.6
Cc1ccc(C2CSCCN2C(=O)c2ccc(C(N)=O)cc2)o1 (configuration not stated),-2.99,5.41,-7.52,13.6,1.47,20.6,10,-21.9,4.3,11.1,-2.9
CC[C@@]1(O)CCN(C(=O)c2ccc(-c3cccc(F)c3)cc2)C[C@H]1O,-2.8,4.17,-2.66,-8.29,-3.6,0.883,13.3,16.4,2.1,10.3,-3.01
CCc1nsc(NC2CCCn3nc(COC)nc32)n1 (configuration not stated),-4.32,13.3,-5.77,21.4,4.77,16.7,9.94,7.13,3.83,13.6,-6.59
CCOc1ccc(C2CC(=O)Nc3c2c(=O)nc2sccn32)cc1 (configuration not stated),-6.79,17.3,-2.62,8.5,1.97,-6.51,9.06,7.35,4.23,7.69,-13.3
